We go through five compounds from PubChem BioAssay (NCATS).

The structures appear in SMILES notation. Where “and” joins values, the source holds several entries; their conditions need not be identical. Identical values can stand only once. Inconclusive results are not listed. Some structures have more than one record in an assay (separate samples or runs), and their calls can disagree. Calls of active or inactive are those of the source. The call rests on the fitted dose curve; in most records, active means well fitted curve in the direction sought with a large enough effect; inconclusive means small, poorly fitted or top-dose-only effect, or another doubt; inactive means no such curve, though single readings can be large; an effect the other way counts as inactive or inconclusive.

For one experiment, the system named is MCC-26. The experiment is described as follows: qHTS assay to identify novel small-molecules to repurpose for Merkel cell carcinoma treatment (AID 1296009). Further: nearly all actives have a fitted effect of over 60% in size. As to conditions: MCC and control cell lines, CellTiter-Glo viability, 72 h; series mostly up to 46 µM. The gist of the method:
(§1)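 Cell viability, measured as CellTiter-Glo luminescence, was normalized between DMSO and no-cell wells. The cells had been exposed to 8- or 11-point compound dilutions for 72 hr at 37 degree celsius.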

The subject of another experiment is MKL-1. Described as above. To be noted: MCC and control cell lines, CellTiter-Glo viability, 72 h; series mostly up to 46 µM. The method in brief: as §1
In another experiment the test system is MKL-2. Described as above. To be noted: MCC and control cell lines, CellTiter-Glo viability, 72 h; series mostly up to 46 µM. The method in brief:
as §1

The next experiment has as its system UISO. Described as above. As to conditions: MCC and control cell lines, CellTiter-Glo viability, 72 h; series mostly up to 46 µM. The method in brief:
as §1

A further experiment has as its system WaGa. The experiment is described as above. To be noted: MCC and control cell lines, CellTiter-Glo viability, 72 h; series mostly up to 46 µM. The method in brief: as §1
The next experiment has as its system C33A. The experiment is described as follows: Primary qHTS to identify gynecologic anti-cancer compounds using libraries of approved drugs and bioactive compounds (AID 1345084). Further: nearly all actives have a fitted effect of over 55% in size. To be noted: Gynecologic cancer cell panel viability, ATPlite luminescence, 48 h; series mostly up to 57.5 µM. The gist of the method:
(§2)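 Measured: luminescence after ATPlite addition (15 min, RT). Exposure: 48 h, 37 C, 5% CO2.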

Another experiment deals with CAOV3. The description is as above. To be noted: Gynecologic cancer cell panel viability, ATPlite luminescence, 48 h; series mostly up to 57.5 µM. The method in brief: as §2
Another experiment concerns CASKI. The description is as above. To be noted: Gynecologic cancer cell panel viability, ATPlite luminescence, 48 h; series mostly up to 57.5 µM. The gist of the method: as §2
In a further experiment the test system is Es-2. Described as above. As to conditions: Gynecologic cancer cell panel viability, ATPlite luminescence, 48 h; series mostly up to 57.5 µM. The gist of the method:
as §2

The test system of another experiment is OV90. The description is as above. To be noted: Gynecologic cancer cell panel viability, ATPlite luminescence, 48 h; series mostly up to 57.5 µM. The gist of the method: as §2
Another experiment concerns SKOV3. The experiment is described as above. To be noted: Gynecologic cancer cell panel viability, ATPlite luminescence, 48 h; series mostly up to 57.5 µM. The gist of the method: as §2
Another experiment concerns Tov-21-G. The experiment is described as above. To be noted: Gynecologic cancer cell panel viability, ATPlite luminescence, 48 h; series mostly up to 57.5 µM. The method in brief: as §2
The next experiment has as its system astro. The experiment is described as follows: Drug repurposing screens with cells derived from glioblastoma tumor samples (AID 1345199). Further: nearly all actives have a fitted effect of over 40% in size. To be noted: viability, ATP luminescence, 48 h; series mostly up to 45.9 µM. The method in brief:
(§3)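 Primary testing used CD133+ neurospheres from four GBM patients, seven concentrations, 48 h exposure and ATP-based viability; confirmation added three slower-growing patient lines.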

The next experiment has as its system HeLa. Briefly: Primary qHTS to identify gynecologic anti-cancer compounds using libraries of approved drugs and bioactive compounds (AID 1345084). Further: nearly all actives have a fitted effect of over 55% in size. To be noted: Gynecologic cancer cell panel viability, ATPlite luminescence, 48 h; series mostly up to 57.5 µM. The gist of the method: as §2
In another experiment the test system is Hek293T. The description is as above. To be noted: Gynecologic cancer cell panel viability, ATPlite luminescence, 48 h, control line for the selectivity index; series mostly up to 57.5 µM. The gist of the method:
as §2

Another experiment concerns JEG-3. The description is as above. As to conditions: Gynecologic cancer cell panel viability, ATPlite luminescence, 48 h; series mostly up to 57.5 µM. The method in brief: as §2
For the next experiment, the system named is PA-1. The experiment is described as above. As to conditions: Gynecologic cancer cell panel viability, ATPlite luminescence, 48 h; series mostly up to 57.5 µM. The gist of the method:
as §2

A further experiment deals with Tov112D. The experiment is described as above. To be noted: Gynecologic cancer cell panel viability, ATPlite luminescence, 48 h; series mostly up to 57.5 µM. The gist of the method:
as §2

Experiment [1] is described as follows: Drug repurposing screens with cells derived from glioblastoma tumor samples (AID 1345199). Further: nearly all actives have a fitted effect of over 40% in size. To be noted: GBM patient neurospheres viability, ATP luminescence, 48 h. The gist of the method: as §3
Where [2] appears, read: at 45.9 µM (top of the series), tumour line B.
Where [3] appears, read: at 45.9 µM (top of the series), tumour line D.
The mark [4] stands for this setting: at 46 µM (top of the series), tumour line A.
[5] abbreviates: at 46.1 µM (top of the series), tumour line C.
On the % scale 0 is the no-effect control and ±100 the full control effect; potency means the concentration at half of the fitted maximal effect.

Regarding `C1CCC(C(CC2CCCCN2)C2CCCCC2)CC1` (stereo not drawn), the Potency in the experiment with MCC-26 is 21.1 µM (active) and inactive; in the experiment with MKL-1, 6.68 µM (active); with MKL-2, 2.37 µM (active) and 18.7 µM (active); in the experiment on UISO, 16.8 µM (active) and inactive; in the experiment on WaGa it was 21.1 µM (active); with C33A it was 31600 nM (active). Besides, the Potency in the experiment on CAOV3 is 6310 nM (active); with CASKI it was 20000 nM (active); in the experiment on Es-2, 28200 nM (active); in the experiment on OV90, 25100 nM (active); with SKOV3, 7940 nM (active); with Tov-21-G, 31600 nM (active). Also, the Potency in the experiment with astro is 15800 nM (active).

In the case of `CCC(=O)O[C@]1(C(=O)SCF)[C@H](C)C[C@H]2[C@@H]3C[C@H](F)C4=CC(=O)C=C[C@]4(C)[C@@]3(F)[C@@H](O)C[C@@]21C`, the Potency result with MCC-26, in the experiment with MKL-1, with MKL-2, in the experiment on UISO, in the experiment on WaGa and in the experiment with C33A was “inactive” each time. Besides, the Potency result with CASKI, in the experiment with Es-2, with HeLa, in the experiment with Hek293T, in the experiment on JEG-3 and in the experiment with OV90 was “inactive” in each case. In addition, the Potency entry in the experiment on PA-1, with SKOV3, with Tov-21-G, in the experiment on Tov112D and in the experiment with astro was “inactive” in each case. Also, the activity, negative = cell killing is -9.5% (inactive) in [1] (at 20 µM (top of the series), tumour line C); -18.7% (inactive) in experiment [1] (at 21.2 µM (top of the series), tumour line B); 13.1% (inactive) in experiment [1] (at 21.2 µM (top of the series), tumour line D); -14.8% (inactive) in experiment [1] (at 21.3 µM (top of the series), tumour line A).

As to `CN1CCN(c2c(F)cc3c(=O)c(C(=O)O)cn4c3c2OCN4C)CC1`, the Potency entry with MCC-26, with MKL-1, in the experiment on MKL-2, with UISO, in the experiment with WaGa and in the experiment on C33A was “inactive” throughout. Besides, the Potency entry with CAOV3, with CASKI, with Es-2, in the experiment on Hek293T, in the experiment on JEG-3 and in the experiment on OV90 was “inactive” throughout. In addition, the Potency result in the experiment on PA-1, with SKOV3, with Tov-21-G, in the experiment with Tov112D and in the experiment with astro was “inactive” each time. The activity, negative = cell killing in experiment [1] (setting [2]) was 0.422% (inactive); in [1] (setting [3]), -17.1% (inactive); in experiment [1] (setting [4]) it was -24% (inactive); in experiment [1] (setting [5]) it was 18% (inactive).

On to `CC(C)C[C@H](NC(=O)[C@H](CCc1ccccc1)NC(=O)CN1CCOCC1)C(=O)N[C@@H](Cc1ccccc1)C(=O)N[C@@H](CC(C)C)C(=O)[C@@]1(C)CO1`, for which the Potency in the experiment with MCC-26 was 105 nM (active); in the experiment with MKL-1 it was 5.3 nM (active) and 37.2 nM (active); with MKL-2, 1.1 nM (active) and 14.8 nM (active); with UISO, 18.8 nM (active) and 59 nM (active); in the experiment with WaGa, 4.7 nM (active) and 29.6 nM (active); in the experiment on C33A, 316 nM (active). The Potency was 316 nM (active) with CASKI; 316 nM (active) in the experiment on Es-2; 251 nM (active) in the experiment with Hek293T; 251 nM (active) in the experiment with OV90; 89.1 nM (active) in the experiment on PA-1; 251 nM (active) with SKOV3. The Potency was 251 nM (active) in the experiment with Tov-21-G, 708 nM (active) in the experiment with Tov112D and 708 nM (active) with astro. Besides, in the experiment with JEG-3, the Potency entry is “inactive”.

For the compound `OC(Cn1cncn1)(Cn1cncn1)c1ccc(F)cc1F`, the Potency result in the experiment on MCC-26, in the experiment on MKL-1, in the experiment on MKL-2, in the experiment on UISO, with WaGa and with C33A was “inactive” throughout. Moreover, the Potency result with CAOV3, in the experiment with CASKI, in the experiment with Es-2, with HeLa, with Hek293T and in the experiment with JEG-3 was “inactive” each time. The Potency result in the experiment with OV90, with PA-1, in the experiment on SKOV3, in the experiment with Tov-21-G, with Tov112D and with astro was “inactive” each time. Further, the activity, negative = cell killing was -6.67% (inactive) in experiment [1] (setting [2]), -19.6% (inactive) in experiment [1] (setting [3]), -17.5% (inactive) in experiment [1] (setting [4]) and -6.89% (inactive) in experiment [1] (setting [5]).
